A short description of test [1]: qHTS assay to identify small molecule agonists of H2AX (AID 1224845; active = well fitted activation curve with a large enough effect in the signal ratio in the repeat runs, not every such curve was filed as active; the % refers to the signal ratio; note: potency is the fitted concentration of half-maximal effect). The essentials: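 Wild-type CHO-K1 cells, plated overnight, exposed 3hr at 37C to 15 concentrations (0.76% DMSO final). Lysed, then HTRF anti-pH2AX (S139) cryptate and anti-H2AX-d2 antibodies, 24 hr room temperature; 665/620 nm emission read.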
A general note: qHTS replaces the single test concentration by a dilution series.

Test [2] can be described thus: qHTS assay to identify small molecule agonists of the hypoxia (HIF-1) signaling pathway (AID 1224846; active = well fitted activation curve with a large enough effect in the signal ratio in the repeat runs, not every such curve was filed as active; the % refers to the signal ratio). Put shortly: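 Hypoxia-pathway activation was scored as increased beta-lactamase from an HRE-controlled reporter in ME-180 cells; plated at 2,000 cells per well with 0.5% dialyzed FBS, they were exposed 17 hrs to compounds and then given CCF4-AM.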
Test [3] can be described thus: qHTS assay to identify small molecule agonists of H2AX - cell viability counter screen (AID 1224847; calls by dose curve; note: top concentration of the series differs between compounds; nearly all actives have a fitted effect of over 30% in size). The essentials: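 Cells plated first: CHO-K1, 1000 per well in 10% FBS medium, incubated overnight at 37C. Then 15-point compound titration added (final DMSO 0.76%) for 3 hr. Finally CellTiter-Glo added and luminescence read.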
The nature of test [4]: qHTS assay to identify small molecule agonists of the estrogen related receptor (ERR) signaling pathway from Tox21 library (AID 1224849; calls by dose curve; note: nearly all actives have a fitted effect of over 15% in size). As to conditions: ERR reporter cell line, ONE-Glo luciferase, 18 h; at 92.4 µM (top of the series) unless noted. The essentials: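 Six hours post-seeding at 37 C/5% CO2, ERR cells receive DMSO-solubilised compounds; after 18 h at 37 C, ONE-Glo reagent is applied and luminescence recorded.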

Test [5] can be described thus: qHTS RealTime-Glo MT Cell Viability Assay in HepG2 cells - 24 hour (AID 1224867). Note: nearly all actives have a fitted effect of over 50% in size. Put shortly:
(§1)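 Real-time, nonlytic viability: 600 HepG2 cells/well mixed with NanoLuc enzyme plus prosubstrate; 5 h settle, compound (DMSO) added by pintool; luminescence monitored over 40 h at 37 C.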

Test [6] is described as follows: qHTS RealTime-Glo MT Cell Viability Assay in HEK293 cells - 32 hour (AID 1224868). Note: nearly all actives have a fitted effect of over 50% in size. Note: potency is the fitted concentration of half-maximal effect. Put shortly:
(§2)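 Cells + reagent dispensed (600 cells/well, HEK293) → 5 h at 37 C/5% CO2 → 23 nL compound in DMSO pinned → 40 h at 37 C → luminescence read at 0, 8, 16, 24, 32, 40 h.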

Test [7] can be described thus: A CellTox Green Cytotoxicity Assay to monitor cytotoxicity in HEK293 cells - 0 hour (AID 1224869). Note: nearly all actives have a fitted effect of over 50% in size. The essentials:
(§3)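 Seeding of HEK293 cells together with cytotoxicity dye preceded a 5 h incubation at 37 C/5% CO2. Test compounds in DMSO were then added and fluorescence monitored across 40 h.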

A short description of test [8]: qHTS RealTime-Glo MT Cell Viability Assay in HepG2 cells - 40 hour (AID 1224870). Note: nearly all actives have a fitted effect of over 50% in size. Put shortly: (§4)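 HepG2 cells (600/well) mixed with RealTime-Glo MT reagent, settled 5 h at 37 C/5% CO2 before compound addition. Nonlytic NanoLuc luminescence from viable-cell prosubstrate reduction read repeatedly during 40 h treatment at 37 C.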
Test [9] in a line: A CellTox Green Cytotoxicity Assay to monitor cytotoxicity in HEK293 cells - 40 hour (AID 1224871). Note: nearly all actives have a fitted effect of over 45% in size. Note: potency is the fitted concentration of half-maximal effect. Put shortly: as §3
Test [10] in a line: qHTS RealTime-Glo MT Cell Viability Assay in HEK293 cells - 40 hour (AID 1224874). Note: nearly all actives have a fitted effect of over 50% in size. Note: potency is the fitted concentration of half-maximal effect. As to conditions: RealTime-Glo luminescence; max response: stronger effect = lower value. The essentials:
(§5)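 Tox21 screen in HEK293 using RealTime-Glo MT chemistry, with cells and reagent co-dispensed. Luminescence proportional to viable cell number was captured at intervals during 40 h compound exposure at 37 C.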

Test [11] in a line: A CellTox Green Cytotoxicity Assay to monitor cytotoxicity in HEK293 cells - 24 hour (AID 1224875). Note: nearly all actives have a fitted effect of over 45% in size. Put shortly: as §3
The nature of test [12]: A CellTox Green Cytotoxicity Assay to monitor cytotoxicity in HepG2 cells - 16 hour (AID 1224876). Note: nearly all actives have a fitted effect of over 45% in size. Put shortly:
(§6)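 Nonlytic assay: viable cells exclude the dye, so fluorescence scales with cell death. HepG2 at 600 cells/well, compounds added after 5 h, signal read across 40 h.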

A short description of test [13]: qHTS RealTime-Glo MT Cell Viability Assay in HepG2 cells - 32 hour (AID 1224877). Note: nearly all actives have a fitted effect of over 55% in size. The essentials:
as §1

Test [14] is described as follows: A CellTox Green Cytotoxicity Assay to monitor cytotoxicity in HepG2 cells - 24 hour (AID 1224878). Note: nearly all actives have a fitted effect of over 45% in size. Note: potency is the fitted concentration of half-maximal effect. Put shortly:
as §6

A short description of test [15]: A CellTox Green Cytotoxicity Assay to monitor cytotoxicity in HepG2 cells - 40 hour (AID 1224879). Note: nearly all actives have a fitted effect of over 40% in size. Note: potency is the fitted concentration of half-maximal effect. Put shortly:
as §6

Test [16] in a line: qHTS RealTime-Glo MT Cell Viability Assay in HEK293 cells - 0 hour (AID 1224880). The essentials:
as §5

Test [17] in a line: qHTS RealTime-Glo MT Cell Viability Assay in HEK293 cells - 16 hour (AID 1224872). Note: nearly all actives have a fitted effect of over 50% in size. Note: potency is the fitted concentration of half-maximal effect. The essentials: as §2
Test [18] in a line: qHTS RealTime-Glo MT Cell Viability Assay in HepG2 cells - 8 hour (AID 1224873). Note: nearly all actives have a fitted effect of over 55% in size. Put shortly:
as §4

Test [19] is described as follows: qHTS assay to identify small molecule antagonists of the estrogen related receptor (ERR) signaling pathway from Tox21 library (AID 1224848). Note: nearly all actives have a fitted effect of over 50% in size. The essentials:
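Luminescent reporter read-out (ONE-Glo) from NTP's ERR cell line after 18 h treatment at 37 C with DMSO-dissolved Tox21 compounds; cells pre-plated 6 h beforehand at 2,000 per well.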

Values without a mark were called inactive. Records with an inconclusive call do not appear. Activity calls are given as the source filed them. Unless noted, calls come from the whole dose curve; as a rule, active = well fitted curve in the direction sought with a large enough effect in the repeat runs; inconclusive = weak or mixed curves; inactive = no such curve, though single readings can be large; an effect the other way counts as inactive or inconclusive.
% is set by controls: 0 for no effect and ±100 for the full control effect.

Take `CC(C)(C)C(=O)OCOP(=O)(COCCn1cnc2c(N)ncnc21)OCOC(=O)C(C)(C)C`: the Potency in [1] is 0.277 µM (active); in [6], 0.756 µM (active); in test [10] it was 0.848 µM (active). Further, the result in test [2] was inactive. Also, the Potency entry in test [3], in test [5], in test [7], in test [8], in test [9] and in test [11] was “inactive” throughout. Further, the Potency entry in test [12], in [13], in test [14], in [15] and in test [16] was “inactive” throughout. Also, the activity change, positive = activation in test [4] is -1.22% [at 42.5 µM].
On to `CCCCOc1ccc(CC(=O)NO)cc1`, for which the Potency entry in test [3], in test [5], in [7], in test [8], in test [9] and in [18] was “inactive” each time. The Potency entry in test [11], in [12], in [13], in test [14] and in [16] was “inactive” each time. Moreover, in test [17], the Potency was 2.68 µM (active).
As to `CN1CCN(C2=Nc3cc(Cl)ccc3Nc3ccccc32)CC1`, the Potency entry in [3], in test [7], in test [9], in [17], in test [18] and in [11] was “inactive” in each case. The Potency result in [12] was “inactive”. For the same compound, the Potency in [14] and in [15] was 23.9 µM (active) each time.
Consider `C1=Cc2ccccc2C1`, for which the Potency result in [1], in test [3], in test [19], in test [5], in test [6] and in test [7] was “inactive” throughout. Besides, the Potency result in [8], in test [9], in test [17], in test [18], in test [11] and in test [12] was “inactive” throughout. Moreover, the Potency result in [13], in test [14] and in test [15] was “inactive” each time. The activity change, positive = activation in [4] is 2.75%. The max response in [10] was 6.96%.
Consider `CCCCCOC(=O)COc1cc(N2C(=O)C3=C(CCCC3)C2=O)c(F)cc1Cl`, for which the Potency entry in [5], in [6], in [7], in test [8], in test [9] and in test [17] was “inactive” each time. Moreover, the Potency entry in test [18], in [11], in test [12], in [13], in [14] and in test [15] was “inactive” each time. Moreover, the Potency result in test [16] is “inactive”. Further, in test [10], the max response was 4.37%.
As to `CCCCOC(O)CC` (centres undefined), the compound was called inactive in [2]. Moreover, the Potency result in test [3], in test [5], in test [6], in [7], in test [8] and in test [9] was “inactive” each time. Further, the Potency result in [17], in [11], in test [13], in [14], in test [15] and in test [16] was “inactive” each time. For the same compound, the max response in [10] was 3%.
As for `O=C(O)Cc1sc(-c2ccccc2)nc1-c1ccc(Cl)cc1`, the outcome in test [2] was inactive. The Potency result in test [3], in [5], in test [6], in test [7], in test [9] and in [17] was “inactive” in each case. Besides, the Potency entry in test [18], in test [11], in test [13], in test [14] and in test [15] was “inactive” throughout. For the same compound, in [4], the activity change, positive = activation is -15.3% [at 42.5 µM]. In addition, the max response in [10] is 0.938%.
For the compound `CCCCc1cc2ccccc2c(OCCN(C)C)n1`, the Potency entry in test [1], in test [5], in [7], in test [18], in [13] and in test [16] was “inactive” throughout. For the same compound, in test [2], the compound was classed as inactive. In test [9], the Potency is 21.3 µM (active).
Regarding `Oc1ccc(O)c2c(O)cccc12`, the Potency entry in test [3], in [19], in test [5], in test [6], in test [7] and in [8] was “inactive” in each case. The Potency result in [9], in test [18], in test [11], in test [12], in test [13] and in test [14] was “inactive” in each case. The Potency result in [15] and in test [16] was “inactive” throughout. In addition, in test [4], the activity change, positive = activation is 1.72%. Moreover, the max response in test [10] was -0.428%.
Consider `CN(C)CC/C=C1\c2ccccc2COc2ccccc21`, for which the Potency result in test [1], in [3], in [5], in test [6], in test [7] and in test [9] was “inactive” in each case. Moreover, the Potency result in [17], in test [11], in test [13], in test [14] and in test [16] was “inactive” in each case. The max response in test [10] was 3.53%.
Consider `CN1CCC(=C2c3ccccc3C=Cc3ccccc32)CC1`, for which the Potency entry in test [1], in [3], in [7], in [8], in test [17] and in test [18] was “inactive” each time. Also, the Potency result in test [13] and in [16] was “inactive” throughout. For the same compound, the activity change, positive = activation in [4] is 5.98% [at 42.5 µM]. Further, the Potency in [15] was 26.8 µM (active).
`CC(=O)Nc1ccc(/C=N/NC(N)=S)cc1`: in test [2], the compound was classed as inactive. The Potency result in [3], in test [5], in [6], in test [7], in test [9] and in test [17] was “inactive” each time. The Potency entry in test [18], in test [11], in [12], in test [13], in test [14] and in test [15] was “inactive” in each case. In addition, in test [16], the Potency entry is “inactive”. For the same compound, the max response in test [10] is 0.836%.
Turning to `CCN(CC)CCc1nc(-c2ccccc2)no1`, the outcome in test [2] was inactive. Besides, the Potency entry in [3], in [5], in test [6], in test [7], in test [8] and in test [9] was “inactive” throughout. Further, the Potency result in test [17], in [18], in test [11], in test [12], in test [13] and in [14] was “inactive” each time. Further, the Potency entry in [15] and in [16] was “inactive” in each case. Further, the activity change, positive = activation in [4] is 0.733% [at 42.5 µM]. Further, the max response in test [10] was 0.0849%.
For the compound `CC(=O)CC(=O)c1ccccc1`, in [2], the call was inactive. Also, the Potency entry in test [3], in test [5], in [7], in test [8], in [9] and in test [17] was “inactive” each time. Moreover, the Potency result in test [18], in test [11], in test [12], in [13], in test [14] and in [15] was “inactive” each time. In [16], the Potency result was “inactive”. Further, the activity change, positive = activation in [4] was 14.5%.
